Laboratory results as given in ChEMBL document CHEMBL3988442, “University of Dundee, Small-Polar-MMV Screening Library” (2021).
Out of some 69,000 compounds screened, about 420 (0.61%) showed an effect of 50% or more. Only a selection was taken, and strong results are over-represented in it overall.

Target: T1, Histidine--tRNA ligase (Leishmania infantum) (UniProt A4I591)
T1 sequence (whole entry): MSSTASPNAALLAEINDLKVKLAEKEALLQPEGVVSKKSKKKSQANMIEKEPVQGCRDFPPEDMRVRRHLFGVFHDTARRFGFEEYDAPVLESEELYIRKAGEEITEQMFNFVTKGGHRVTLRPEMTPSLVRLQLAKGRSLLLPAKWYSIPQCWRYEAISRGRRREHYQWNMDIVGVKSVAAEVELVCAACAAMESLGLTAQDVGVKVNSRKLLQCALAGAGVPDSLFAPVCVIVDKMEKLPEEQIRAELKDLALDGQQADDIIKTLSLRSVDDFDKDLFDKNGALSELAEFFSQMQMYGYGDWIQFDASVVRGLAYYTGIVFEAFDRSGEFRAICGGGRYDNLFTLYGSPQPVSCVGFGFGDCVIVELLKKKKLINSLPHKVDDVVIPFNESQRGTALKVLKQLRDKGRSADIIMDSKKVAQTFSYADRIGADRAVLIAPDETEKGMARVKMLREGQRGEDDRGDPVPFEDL
Assay: Leishmania infantum Histidine tRNA synthetase (LdHisRS)
Type: functional
Parameters: scale not given: in the data most compounds retested in dose-response had high values
Conditions: 30 µM

Row | Structure (SMILES) | Percent Effect [%]
1 | COc1ccc(CN2CCO[C@H]3[C@H](Oc4ccccn4)CC[C@@H]32)cc1 | 25.7
2 | CCS(=O)(=O)N1CCO[C@H]2[C@H](Oc3ncccc3F)CC[C@@H]21 | 8.22
3 | O=C([C@H]1C[C@@H]2CN(c3ncc(F)cn3)C[C@H]1O2)N1CCOCC1 | 5.94
4 | c1cncc(-c2ccc3c(c2)CCC32CCNCC2)c1 | 20
5 | CCc1ccc2c(C3CN(C(C)=O)C3)ncn2c1 | 17.6
6 | COCC(=O)N1CC[C@H]2O[C@@H](C)C[C@H]2C1 | 12
7 | Cc1nccn1-c1cccc(C2CCCN(C3CCCC3)C2)n1 (configuration not stated) | 65.2
8 | CSc1ccc(C(CN)N2CCc3sccc3C2)cc1 (configuration not stated) | 71.4
9 | COc1ccc(NC(=O)Cn2nc(C)c(C(C)=O)c2C)cc1 | 52.2
10 | Cc1noc([C@]23COC[C@H]2CN(C(=O)Cc2ccsc2)C3)n1 | 9.91
11 | Cc1nnc(NC(=O)CN2CCc3nn(C)c(=O)cc3C2)s1 | 9.62
12 | CSc1nsc(SCC(=O)c2cc3c(cc2Cl)NC(=O)C3)n1 | 13.2
13 | NC[C@H]1CC[C@H](C(NC(=O)c2ccccn2)c2ccccn2)CC1 (some centres not stated) | 22.9
14 | Cc1nc(CN2CCCC2c2noc(C3CC3)n2)nc2ccccc12 (configuration not stated) | 42.2
15 | CN(C)C(=O)N1C[C@H](Oc2ccccn2)[C@H]2OCCC[C@H]21 | 8.74
16 | O=C1[C@H]2CN(CC3CC3)C[C@H]2CN1Cc1cccc(F)c1 | -1.5
17 | O=C(c1ccco1)N1C[C@H]2CCCN(Cc3ccoc3)[C@H]2C1 | 16.4
18 | CCc1ccccc1OCCN1CC[C@@]2(O)CCNC[C@H]2C1 | 15.8
19 | O=C(c1ccoc1)N1CC[C@@H]2O[C@H](COCc3ccccn3)CC[C@@H]21 | 7.52
20 | c1ccc2sc(N3CCN(c4ncnc5c4CCC5)CC3)nc2c1 | 14.3
21 | CCc1nccn1-c1cccc(C2CCCN(C3CCCCC3)C2)n1 (configuration not stated) | 42
22 | CCC(=O)Nc1cc(Br)cnc1OCC(F)(F)F | 14
23 | Cc1ccccc1CN1C[C@@H]2COC[C@]2(CNC(=O)C2CCC2)C1 | 13.9
24 | Cc1nc(N2CCCC2)nc2c1CCN(C(=O)C1CCCCC1)CC2 | 23.1

Row | Structure (SMILES) | Percent Effect [%]
25 | O=C1CC(c2ccc(C(=O)O)cc2)c2ncn(-c3ccccc3F)c2N1 (configuration not stated) | 51.7
26 | CN(C)c1nc2c(c(N3CCc4ccccc4C3)n1)CCNC2 | 58.6
27 | CCCn1nc2c(cc1=O)CN(Cc1c(C)noc1C)CC2 | 27.3
28 | NC(=O)C1CCN(C(=O)Cc2cnc(-c3c(Cl)cccc3Cl)s2)CC1 | 12.1
29 | CCC(C)Sc1ncc(-c2c(C#N)c(N)nc3c2COCC3)cn1 (configuration not stated) | 2.17
30 | Cc1cc(-c2c(C)c(-c3cnn(C)c3)nc(N)c2C#N)oc1C | 22.4
31 | O=C(C1CCOCC1)N1CCO[C@H]2[C@H](Oc3cccnc3)CC[C@@H]21 | 9.68
32 | CCOc1nnc(CN(C)C2CCCN(c3ccc(C)nn3)C2)s1 (configuration not stated) | 27
33 | CNc1nc2c(s1)C(c1c(Cl)cccc1Cl)CC(=O)N2 (configuration not stated) | 74.3
34 | Cc1nc(CN2C[C@@H]3CN(c4ncc(F)cn4)C[C@@H]3C2=O)cs1 | 19.7
35 | Cc1ccc(N2CCCC3(COCCN(c4nccs4)C3)C2)nn1 (configuration not stated) | 11.4
36 | Nc1cc(-c2nccnc2N2CCCC2)c2cc[nH]c2n1 | 20.2
37 | c1cc2nccc(CC3CCCN(C4CCOCC4)CC3)c2cn1 (configuration not stated) | 22.7
38 | CN(C)S(=O)(=O)N1C[C@H]2C[C@H](C(=O)NCc3ccccc3)[C@@H](C1)O2 | 3.64
39 | Cc1ccc(C)n1-c1ccc(C(=O)NCCNc2ncccn2)cc1 | 53
40 | Cc1cc(C)cc(OCCC(=O)NC2CC(=O)N(C)C2)c1 (configuration not stated) | 74.7
41 | CNC[C@H]1CC[C@H](c2cc(CN(C)S(=O)(=O)N(C)C)n(C)n2)CC1 | -50
42 | Cn1ccc2c(-c3cc(N4CCOCC4)ncn3)ccnc21 | 9.52
43 | CN1[C@H](CN2CCCC2)C[C@@H]2CN(C(=O)c3ccsc3)CC[C@@H]21 | 0.917
44 | CNC(=O)[C@H]1C[C@@H]2CCN(Cc3ccc4c(c3)OCO4)C[C@@H]2O1 | 14.6
45 | Cc1ccn(C)c(=O)c1NC(=O)N(C)Cc1cccc(OC(C)C)c1 | 77.5
46 | C[C@]12CCCCN(C(=O)c3ccccn3)[C@H]1CCCC(=O)N2 | 7.37
47 | Cc1cccc(C(=O)N2C[C@@H]3CCN(c4cccnc4)C[C@@H]3C2)c1 | 6.57
48 | O=C(c1cccnc1)N1C[C@@H]2CC[C@H](C1)N(Cc1ccc(F)cc1Cl)C2 | 7.2

Row | Structure (SMILES) | Percent Effect [%]
49 | O=C1CC[C@H]2CN(C3CCOCC3)CC[C@H]2N1CCC1=CCCCC1 | 15.6
50 | O=C(Nc1ccccn1)c1csc(NC2CCCC2)n1 | 28.1
51 | Cc1ccoc1C(=O)N1CCO[C@H]2[C@H](OCC3CCOCC3)CC[C@@H]21 | 7.55
52 | CC(C)CS(=O)(=O)N1C[C@H]2C[C@H](C(=O)NCc3ccccc3)[C@@H](C1)O2 | 5.83
53 | Cc1cc(NC(=O)CCc2ccsc2)n(C)n1 | 18.3
54 | Cc1ccc(CN2CC[C@@H]3O[C@@H](C(=O)N4CCN(C)CC4)C[C@@H]32)cc1 | 9.62
55 | Cc1ccc(N(C)C2CCN(C(=O)CCc3ccco3)CC2)nn1 | 58.5
56 | Cn1nc2c(cc1=O)CN(Cc1nc(-c3ccccn3)no1)CC2 | 99.1
57 | c1ccc(-n2ncc(CNCC3CCCN3c3cccnn3)n2)cc1 (configuration not stated) | 65.2
58 | CNC(=O)[C@@H]1COC[C@H]2CN(C(=O)c3ccc(OC)cc3)C[C@H]21 | 8.77
59 | FC(F)(F)c1ccc(-c2cc(NC3CCNCC3)nc3[nH]ccc23)nc1 | 63.9
60 | Cc1ccc(NS(=O)(=O)c2cnn(-c3ccccc3)c2)c(C(=O)O)c1 | 69.6
61 | Cc1ccsc1C(=O)Nc1cnn(CC(=O)NC2CCCC2)c1 | 3.23
62 | CS(=O)(=O)N1C[C@H]2CCCN(Cc3cccs3)[C@H]2C1 | 5.26
63 | O=C(O)CNc1cc(-c2nccnc2N2CCCC2)c2cc[nH]c2n1 | 20.2
64 | CN(C)CCNC(=O)[C@H]1C[C@@H]2CN(C(=O)NC3CCCC3)C[C@H]1O2 | 8.62
65 | Cc1cccc(CN2C[C@@H]3COC[C@]3(CNC(=O)C3CC3)C2)c1 | 11.9
66 | Nc1cccnc1N1CCN(c2ccccc2)CC1 | 8.33
67 | Cc1noc([C@@]23CCO[C@@H]2CCN(C(=O)CCC(C)C)C3)n1 | 5.56
68 | C(=C\c1ccc(CN2CCCC2)cn1)/c1ccccc1 | 22.6
69 | Cc1nnc([C@@]23CCO[C@@H]2CCN(Cc2cccc4ccccc24)C3)o1 | 5.94
70 | O=C(c1ccc2[nH]ccc2c1)N1CCn2cnc(COCC3CC3)c2C1 | 61.2
71 | CC(C)NC(=O)N1CC[C@@H]2CN(Cc3ccccc3)S(=O)(=O)[C@@H]2CC1 | 1.5
72 | COc1ccccc1-n1cc(CN2CCN(C)[C@@H]3CS(=O)(=O)C[C@@H]32)cn1 | 17.1
